Where “and” joins values, the source holds several entries; their conditions need not be identical. Identical values can stand only once. Among all 430,000 compounds or so, about 2,600 (0.6%) were called active. The entries come from a sample that favours actives as a whole. Values without a mark were called inactive. No stated cut-off is given here; in the data, active means inhibition mostly above about 37% (no sharp cut-off); inactive means mostly below about 20%.
Test system: PriA–SSB C-terminal tail interaction (Klebsiella pneumoniae)
Assay: inhibitors of Klebsiella pneumoniae PriA binding to SSB C-terminal tail, primary screen, biochemical, AlphaScreen (AID 1272365);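 on inhibition: plate controls were negative control peptide for no effect and reference peptide for full effect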
Details: AlphaScreen SSBct-PriA binding, biotinylated peptide; at 33 µM, active compounds read high

SMILES	inhibition
Cc1ccc2c(Cl)c(C(=O)NCCCn3ccnc3)sc2c1	9.4%
Cc1c(CCOC(=O)CC23CC4CC(CC(C)(C4)C2)C3)sc[n+]1Cc1ccc([N+](=O)[O-])cc1	6.21%
COc1cccc(Cn2cc(C(=O)c3ccccc3)c(=O)c3cc4c(cc32)OCCO4)c1	-13%
Cc1cccc(-n2cc(-c3ccccc3)c3c(Nc4ccc(Oc5ccc(Cl)cc5)cc4)ncnc32)c1	-17%
O=[N+]([O-])c1cc(S(=O)(=O)N2CCCC2)ccc1NN=C1CCCC1	11.5%
CN1C(=O)C(C)(C)COc2ccc(NC(=O)c3ccc(Cl)cc3)cc21	18%
CCCCCCCCn1c(NS(=O)(=O)c2ccc(Cl)cc2)c(S(=O)(=O)c2ccccc2)c2nc3ccccc3nc21	49.6%
Cc1ccc(NS(=O)(=O)c2ccc(N/N=C/c3ccccc3OCC(=O)O)c([N+](=O)[O-])c2)c(C)c1	active
Cc1cccc(CCNS(=O)(=O)c2ccc(S(=O)(=O)NC3CCCC3)cc2)c1	-8.63%
CC(=NC1CCN(Cc2ccccc2)CC1)c1c(O)[nH]c(=O)[nH]c1=O	-3%
Cc1cc(C)n(-c2nc(N)cc(=O)[nH]2)n1	73% (active)
O=C(NCC(c1ccco1)N1CCc2ccccc21)C(=O)Nc1ccccc1[N+](=O)[O-] (stereo not given)	42% (active)
O=[N+]([O-])c1ccccc1Nc1ccc(O)cc1	46.7% (active)
O=C(Nc1nnc(C2CCCO2)o1)c1cc2ccccc2oc1=O (stereo not given)	4%
Nc1[nH]nc2nc(-c3ccccn3)ccc12	94.2% (active)
COc1ccc(CCNS(=O)(=O)c2cccc([N+](=O)[O-])c2)cc1	0.99%
O=C(NCc1cncc(-c2cccs2)c1)c1ccc2ncsc2c1	-4%
CC(=NNC(=O)c1ccc(F)cc1)c1ccccn1	-1.36%
Cc1cccc(OCCNC(=S)NC(=O)c2cccnc2)c1	1.76%
Cc1ccc(OCC(=O)Oc2ccccc2[N+](=O)[O-])cc1	-0.19%
COc1ccc(/C=N/Nc2ccccc2[N+](=O)[O-])c(C(=O)O)c1OC	inactive
O=C(NCCn1nc(C(F)(F)F)c2c1CCCC2)c1c(F)cccc1Cl	-4%
CC(C)CCN1C(=O)C(C)(C)COc2cc(NC(=O)CN3C(=O)c4ccccc4C3=O)ccc21	-6%
CN(C)c1ccc(C=NN=C2NC(=O)/C(=C/c3ccc([N+](=O)[O-])cc3)S2)cc1	-15.2%

SMILES	inhibition
Cc1ccc2c(c1)C1CN(C)CCC1N2S(=O)(=O)c1ccc(Oc2ccc([N+](=O)[O-])cc2)cc1 (stereo not given)	17.5%
Cc1oc2cc(OCC(=O)c3ccc(F)cc3)ccc2c(=O)c1-c1ccccc1	7%
O=C(NCCc1ccoc1)C(=O)Nc1ccc(F)cc1F	8%
O=C(Cn1nc(-n2ccc3ccccc32)ccc1=O)Nc1c[nH]c(=O)[nH]c1=O	-41%
CC(=O)c1ccc(S(=O)(=O)N2CC(S(=O)(=O)c3ccc(Cl)cc3)C2)cc1	-15%
Cc1ccc(NC(=O)CSc2cccc3cccnc23)c(C)c1	79.3% (active)
C=CCn1c(C)cc(C2=NNC(=NCC)SC2)c1C	29.4%
CCOC(=O)N1CCC(NC(=O)Cc2csc(Nc3ccc(F)cc3)n2)CC1	2%
CNC(=O)NC(=O)C(C)N1CCN(C/C=C/c2ccccc2)CC1 (stereo not given)	7.15%
C/C(=N/N=C1/NC(=O)CS1)c1ccccc1	-2%
Cn1cc(S(=O)(=O)Nc2ccc(CC(=O)N3CCOCC3)cc2)cn1	6%
Cc1cc2cc3c(N)[nH]nc3nc2cc1C	-6.78%
Cc1ccc2c(c1)C1CN(C)CCC1N2S(=O)(=O)c1cccc(F)c1 (stereo not given)	39.2% (active)
COCCCNC(=O)c1ccc2c(c1)ncn2-c1ccccc1OC	-10.8%
CCN(CC)CCC(c1ccc2c(c1)OCO2)c1c(OC)cc(OC)c2c(-c3ccccc3)cc(=O)oc12 (stereo not given)	24.5%
COc1ccccc1-c1nnc2n1N=C(c1ccc(Br)cc1)CS2	-20%
O=C(O)CNC(=O)CN1C(=O)S/C(=C\C=C\c2ccccc2)C1=O	-12%
CSc1ccc(C=NNC(=O)CNc2ccc3ccccc3c2)cc1	47.7% (active)
CCOc1ccc2nc(N(CCN(C)C)C(=O)c3ccc(S(=O)(=O)N4CCC(C)CC4)cc3)sc2c1	29%
Clc1ccc(CN2CCCCCC2)cc1Cl	-4.06%
O=S(=O)(NCC1(CO)CC1)c1cccc(Cl)c1	-9%
CS(=O)(=O)c1ccc(-c2ccc(NS(=O)(=O)c3ccc4c(c3)CCCC4)cc2)nn1	-11%
COc1ccccc1-n1cnc2cc(NS(=O)(=O)c3ccccc3)ccc21	73.9% (active)
O=CN1CCN(C(=O)c2ccc(Br)o2)CC1	-5.54%

SMILES	inhibition
Cc1c(NC(=O)COc2cccc(OCCC(C)C)c2)c(=O)n(-c2ccccc2)n1C	-3%
Cc1cccc(-n2cnc(C(=O)Nc3cccnc3)c2)n1	-12.9%
O=C1c2ccccc2NC(c2ccccn2)N1NS(=O)(=O)c1ccccc1 (stereo not given)	-13.5%
CNC(=S)NN=C(C)c1cccc(C(F)(F)F)c1	-4.78%
COc1ccccc1NC(=O)CC(C)=NNC(=O)c1ccccn1	-3.2%
Cc1ccc(NS(=O)(=O)c2ccc(F)cc2)nc1	-0.76%
O=C(Nc1nncs1)c1ccccn1	98% (active)
O=C(Oc1cccc(C(=S)N2CCOCC2)c1)c1cccc(Cl)c1	45.9% (active)
CCCCOC(=O)NCN1C(=O)C2C3C=CC(C3)C2C1=O (stereo not given)	9.26%
O=C(c1cc(Cl)cc(Cl)c1)N1CCC(=O)N(C(COCc2ccccc2)Cc2ccccc2)CC1 (stereo not given)	44.6% (active)
Cc1cc(C)c2nc(N(CCCn3ccnc3)C(=O)c3ccco3)sc2c1	95.7% (active)
O=C(NCCCn1ccnc1)C(=O)NCC1OCCN1S(=O)(=O)c1cc(F)ccc1F (stereo not given)	70.1% (active)
O=C(C[C@H]1C/C=C/CCCC(=O)OC[C@H]2CCCN2C1=O)NCCO	-5.28%
O=C(Nc1nnc(C2CCCO2)o1)c1sc2ccccc2c1Cl (stereo not given)	34%
Cn1nc(CNS(=O)(=O)C2CC2)cc1-c1ccco1	-8%
O=C(COC(=O)c1cccc(I)c1)c1ccc([N+](=O)[O-])cc1	38% (active)
CCC1SC(=S)N(C)C1=O (stereo not given)	-17%
O=C(OCC(=O)N1CCc2ccccc21)c1ccc([N+](=O)[O-])cc1	-10.4%
N#CC1=C(N)Oc2c(sc3ccccc23)C1c1ccco1 (stereo not given)	2.22%
COc1ccc(OC)c(Nc2nc(CC(=O)N3CCc4ccccc43)cs2)c1	12%
CCCCOCCCn1c(NS(=O)(=O)c2ccc3ccccc3c2)c(S(=O)(=O)c2ccc(C)cc2)c2nc3ccccc3nc21	59.9% (active)
Cc1nn(C)c(C)c1S(=O)(=O)NCC1CCN(c2ccccn2)CC1	2%
CC1Nc2ncnn2C(c2ccccc2)C1C(=O)Nc1ccccc1 (stereo not given)	-3%
CS(=O)(=O)N1CCC(CNC(=O)c2cc3ccccc3o2)CC1	-23%

SMILES	inhibition
COC(=O)c1sccc1S(=O)(=O)N1C2CCCC1COC2	-5%
CCCN1CCCc2cc(CCNC(=O)C(=O)Nc3ccc(OC(F)(F)F)cc3)ccc21	-6%
COCCN1CCCc2ccc(NS(=O)(=O)c3ccc(C)c(Cl)c3)cc21	54% (active)
O=C(CN1C(=O)COc2ccc(Cl)cc21)Nc1ccc(N2CCOCC2)cc1	-6.86%
Cc1ccc2cc(C)c(N3CCC(C)CC3)nc2c1	-34.6%
O=C(Cc1nnc(-c2ccc3ncccc3c2)o1)NCc1ccc(Cl)cc1	2%
O=C(NC(=S)Nc1ccccc1C(=O)O)c1ccc(-c2ccc(Br)cc2)o1	3.73%
COc1ccc(-c2ccc(CCC(=O)O)n2NC(=O)c2ccc(C(C)(C)C)cc2)cc1	-5.78%
CN(C)[C@@H](CNC(=O)C(=O)Nc1ccc(F)c(Cl)c1)c1ccco1	-17%
O=C(c1cc(-c2ccco2)nc2ccccc12)N(Cc1nnc(-c2ccc(Cl)cc2)o1)C1CC1	38.9% (active)
C=CCn1c(SCC(=O)N2CCOCC2)nc2scc(-c3ccccc3Cl)c2c1=O	-1%
Brc1cccc(-c2nnc3n2CCC3)c1	-16.1%
O=C(O)c1cc(Br)cs1	-5%
CN1CCCc2cc(CCNC(=O)c3ccc(Br)cc3)ccc21	18% and -16%
Cc1ccnc(N/C=C(/NC(=O)c2ccccc2)C(=O)N/N=C/c2ccc(Cl)cc2)n1	inactive
O=C(Nc1nc(-c2ccc(Cl)cc2Cl)cs1)c1ccc(N2C(=O)CCC2=O)cc1	64% (active)
CN1CCN(c2nc3ccc(NC(=O)c4ccc5c(c4)OCO5)cc3s2)CC1	-2%
CCCNS(=O)(=O)c1ccc2c(c1)CCCN2C(C)=O	-6.74%
O=C(Nc1nc(-c2cc([N+](=O)[O-])cs2)cs1)C1CC1	16%
Cc1cc(C)c2nc(N(CCn3cccn3)C(=O)c3cc4ccccc4o3)sc2c1	-1%
Cn1c(-c2ccc(F)cc2)cnc1SCC(=O)NNC(=O)Cc1ccccc1	-3.92%
Cc1ccc2nc3sc(Nc4ccc(C)c(Cl)c4)nn3c(=O)c2c1	-4%
O=S(=O)(Cc1ccccc1)N1CCN(c2cc(-n3cccc3)ncn2)CC1	6%
